Consider 44 sequences from the supplement of paper PMC11417369.

± gives the standard deviation of the averaged measurements. Over roughly 25,000 sequences, “ln(normalized median fluorescence intensity)” has its median near 8.6; the highest 2% begin near 10. The entries come from a sample that favours the highest values as a whole.

The test system of the assay is PfAP2-EXP AP2 domain (GST-tagged). The experiment in a line: gcPBM binding intensity (ln(normalized median fluorescence intensity)); higher = stronger DNA binding. The essentials: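 For binding intensity, the highest Masliner-normalised natural-log median intensity across replicate spots of either probe orientation was taken. Protein bound to the array was stained with Alexa488 anti-GST antibody and scanned at 488 nm. The protein, GST-tagged P. falciparum DNA-binding domains from E. coli at about 25 μg on average, had been applied for 1 h to an Agilent 4 × 180k array of primer-extended double-stranded 36-bp intergenic genomic probes and negative controls.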
In the case of “GTTAATATTTTTGGGGGTACTTAAAAAAAAAAAAAA [XGTACX_site1477]”, the “gcPBM binding intensity (ln)” value was 9.35 ± 0.26.

As for “ATATATATATTTGTATGTACATATATATATTCGTAT [XGTACX_site1640]”, the “gcPBM binding intensity (ln)” value amounted to 9.23 ± 0.29.

For “ATATATGATGTATTTGTGCACATATATATATTATTA [GTGCAC_site9471]”, the “gcPBM binding intensity (ln)” value came out at 8.75 ± 0.028.

For “TTGTGTTATCACACGAAGGGGATAAGACATAAATGT [TGCATGCA_negctrl_site368]”, the “gcPBM binding intensity (ln)” value was determined as 8.49 ± 0.49.

With “ATATATTTAATATTCACACATAATTATTTTTACTCT [CACACA_site5438]”, the “gcPBM binding intensity (ln)” value was 8.59 ± 0.38.

In the case of “TAAGTTCCCTTTGAATGTACATATAATGAAAAGAAA [XGTACX_site826]”, the “gcPBM binding intensity (ln)” value worked out at 8.76 ± 0.37.

In the case of “AGTATATAAAATACTGTATCGATGGGGGAGGGCGCA [CACACA_negctrl_site1612]”, the “gcPBM binding intensity (ln)” value amounted to 9.97 ± 0.23.

Turning to “AAATTAATATAAATATGTACATAAATAATAAAATAT [XGTACX_site6131]”, the “gcPBM binding intensity (ln)” value was determined as 8.71 ± 0.5.

Turning to “TATCATTTATATATGTGTACTTATTTATTTATTTAT [XGTACX_site7961]”, the “gcPBM binding intensity (ln)” value was determined as 8.82 ± 0.45.

For “ACTAGTAAATTTATATGTACATATATATATATATAG [XGTACX_site2502]”, the “gcPBM binding intensity (ln)” value stood at 8.68 ± 0.24.

“AATATTTTATTTTTTCTCATTAAAAATTTTTTTTTT [CACACA_negctrl_site364]”: the “gcPBM binding intensity (ln)” value was found to be 8.46 ± 0.45.

For “AAAAGATAATTATGCACACACACACCCCCACCCAAC [CACACA_site2570]”, the “gcPBM binding intensity (ln)” value turned out to be 10.67 ± 0.099.

With “AGTTTTTATTAAAACAAAATTTAATTATAACGTTGA [XGTACX_negctrl_site298]”, the “gcPBM binding intensity (ln)” value was 8.08 ± 0.3.

Turning to “CTTAAGTAAAATTAAAGTACATGGACAAAAAATATA [XGTACX_site7900]”, the “gcPBM binding intensity (ln)” value was found to be 8.87 ± 0.28.

“AATAAATAGATATATACACACATATATGTGTACATA [CACACA_site7476]”: the “gcPBM binding intensity (ln)” value stood at 8.37 ± 0.29.

As for “TAGTTACCTTAATATTGTACTTTTCTTTCATATATG [XGTACX_site1309]”, the “gcPBM binding intensity (ln)” value came out at 8.82 ± 0.38.

Take “AAATTAATATTATGTGCATGCACAAAGAGGAACGAC [TGCATGCA_site754]”: the “gcPBM binding intensity (ln)” value came to 10.7 ± 0.18.

As to “GTAATTTTTTTCTATACACACATATATATAATATAT [CACACA_site2655]”, the “gcPBM binding intensity (ln)” value was 8.74 ± 0.32.

In the case of “ACATATTTTATTTTTTGTACACATATATTATTTTTT [XGTACX_site6528]”, the “gcPBM binding intensity (ln)” value turned out to be 8.99 ± 0.42.

Consider “TAATTTTTTATATATTGTACAAATAATATATGATGT [XGTACX_site268]”, for which the “gcPBM binding intensity (ln)” value is 8.46 ± 0.23.

On to “AAAAAAAACGGACACACACACATAAATATATATAAA [CACACA_site4260]”, for which the “gcPBM binding intensity (ln)” value is 9.02 ± 0.4.

As for “AACAATTAGAATAACGCATGCATTTATAATATAGAA [TGCATGCA_site595]”, the “gcPBM binding intensity (ln)” value is 9.52 ± 0.071.

“AAAATTAATAAATAAACACACATATATATATATATA [CACACA_site2598]”: the “gcPBM binding intensity (ln)” value is 10.1 ± 0.44.

Regarding “AAAAAAAAATTATTCACACATATATATATATATATA [CACACA_site5579]”, the “gcPBM binding intensity (ln)” value amounted to 10.2 ± 0.33.

With “AAAATGTACTTTTTCTAAAGAGTAATGATGCTTGAT [CACACA_negctrl_site1124]”, the “gcPBM binding intensity (ln)” value was determined as 8.52 ± 0.45.

“AAAACACAAAAAAAATGTACACATATATATATATAT [XGTACX_site8509]”: the “gcPBM binding intensity (ln)” value came to 10 ± 0.38.

As for “TAATATTATATTATATGTACATAACAAATTATATTT [XGTACX_site4296]”, the “gcPBM binding intensity (ln)” value turned out to be 8.6 ± 0.21.

As for “ATATTCATATATTTACGTACATACATTTATATATTT [XGTACX_site7644]”, the “gcPBM binding intensity (ln)” value is 8.85 ± 0.37.

Turning to “TTCTTAATATTGCATGCACACTATATAATAATTGAA [CACACA_site4720]”, the “gcPBM binding intensity (ln)” value turned out to be 10.41 ± 0.057.

For the sequence “TATTATATATATGTTGACATATTTGTACACTCCACT [TGCATGCA_negctrl_site200]”, the “gcPBM binding intensity (ln)” value turned out to be 8.79 ± 0.61.

As for “ATACAACATATATATACACACATATAATAATAATAA [CACACA_site3367]”, the “gcPBM binding intensity (ln)” value was 8.62 ± 0.42.

As for “GATATTACGTGTTTGGTATTTTTTGATGTTAATAGG [CACACA_negctrl_site105]”, the “gcPBM binding intensity (ln)” value was 8.8 ± 0.52.

Regarding “AAAAAAAAAATTCATTGTACATATATATATATATAT [XGTACX_site8346]”, the “gcPBM binding intensity (ln)” value is 10.2 ± 0.22.

For the sequence “ATATTTCAAAATGAAAGTACATATAAAAATTATACA [XGTACX_site3787]”, the “gcPBM binding intensity (ln)” value was 8.31 ± 0.29.

Take “CATACATACATACATACATGCATACATACATACATA [TGCATGCA_site218]”: the “gcPBM binding intensity (ln)” value is 9.3 ± 0.26.

In the case of “CGCATGCAATGTTAATGTACATATATATATATATGT [XGTACX_site3316]”, the “gcPBM binding intensity (ln)” value was 9.395 ± 0.049.

Take “ATATTTAAATGGATCACACATATATATATATATATA [CACACA_site5255]”: the “gcPBM binding intensity (ln)” value was 10.3 ± 0.3.

In the case of “ATATTATGAAGGGATATTTTCAAAAATATTAGGAGA [CACACA_negctrl_site942]”, the “gcPBM binding intensity (ln)” value was 8.64 ± 0.41.

On to “AAAAACTTAATATTCACACATATATATATATATATA [CACACA_site5240]”, for which the “gcPBM binding intensity (ln)” value came to 10.2 ± 0.45.

For the sequence “GTAAGTTGTGCATTCACACACATATATATATATATA [CACACA_site3303]”, the “gcPBM binding intensity (ln)” value was found to be 10.2 ± 0.28.

“TTATTATATAAAATAAATAACAAAAAAAATAAAATA [GTGCAC_negctrl_site548]”: the “gcPBM binding intensity (ln)” value turned out to be 8.45 ± 0.43.

Consider “CATATATATATATATTGTACAAGATTGTTTTTTTAT [XGTACX_site3913]”, for which the “gcPBM binding intensity (ln)” value was found to be 8.76 ± 0.35.

Regarding “ATAATAATATTTCTATGTACTTATTTTATGTATTAG [XGTACX_site1747]”, the “gcPBM binding intensity (ln)” value was found to be 8.51 ± 0.4.

In the case of “ATATTATATATATACACACACACATGCATGCACCTA [CACACA_site106]”, the “gcPBM binding intensity (ln)” value is 10.07 ± 0.099.
